# From the supplement of paper PMC12282887
# ± gives the standard deviation of the averaged measurements.
# How the values were obtained:
# Experiment in all cases: promoter activity interaction Z-score (Lux/OD deviation from empty-vector control); higher = stronger promoter induction by the compound
# [1] = test system: E. coli BW25113 acrABp lux reporter
# How it was run: (§1)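 Low-copy luxCDABE promoter reporters were carried by E. coli BW25113, either wild type or lacking one of three genes, grown in 40 µl LB Lennox in 384-well plates at 37°C. Each compound was run at four 1:2 dilutions in biological duplicates, with OD600 and luminescence read every 30 min for 12 h. Integration used 0–8 h for wild type and 1–9 h for deletion strains, and wells under 10% of the median growth value were removed. Luminescence normalised to growth was fitted against a control, and the Z-transformed residual is the score.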
# [2] = test system: E. coli BW25113 micFp lux reporter
# How it was run: as §1
# [3] = test system: E. coli BW25113 ompFp lux reporter
# How it was run: as §1
# [4] = test system: E. coli BW25113 robp lux reporter
# How it was run: as §1
# [5] = test system: E. coli BW25113 soxSp lux reporter
# How it was run: as §1
# [6] = test system: E. coli BW25113 tolCp lux reporter
# How it was run: as §1
# [7] = 18 µg/ml, genetic background: wild type
# [8] = 18 µg/ml, genetic background: ΔmarA
# [9] = 18 µg/ml, genetic background: Δrob
# [10] = 18 µg/ml, genetic background: ΔsoxS
# [11] = 36.1 µg/ml, genetic background: wild type
# [12] = 36.1 µg/ml, genetic background: ΔmarA
# [13] = 36.1 µg/ml, genetic background: Δrob
# [14] = 36.1 µg/ml, genetic background: ΔsoxS
# [15] = 72.1 µg/ml, genetic background: wild type
# [16] = 72.1 µg/ml, genetic background: ΔmarA
# [17] = 72.1 µg/ml, genetic background: Δrob
# [18] = 72.1 µg/ml, genetic background: ΔsoxS
# [19] = 144.2 µg/ml, genetic background: wild type
# [20] = 144.2 µg/ml, genetic background: ΔmarA
# [21] = 144.2 µg/ml, genetic background: Δrob
# [22] = 144.2 µg/ml, genetic background: ΔsoxS
smiles,measurement,setting,value
C[C@]12CC[C@H]3[C@@H](CCC4=CC(=O)CC[C@@]43C)[C@@H]1CC[C@@H]2O [Testosterone],promoter activity interaction Z-score,[1]; [7],-0.445 ± 0.074
same,promoter activity interaction Z-score,[1]; [8],-0.76 ± 0.16
same,promoter activity interaction Z-score,[1]; [9],-0.613 ± 0.11
same,promoter activity interaction Z-score,[1]; [10],-0.272 ± 0.23
same,promoter activity interaction Z-score,[1]; [11],-0.494 ± 0.042
same,promoter activity interaction Z-score,[1]; [12],-1.03 ± 1.1
same,promoter activity interaction Z-score,[1]; [13],-0.524 ± 0.2
same,promoter activity interaction Z-score,[1]; [14],-0.556 ± 0.063
same,promoter activity interaction Z-score,[1]; [15],-0.447 ± 0.14
same,promoter activity interaction Z-score,[1]; [16],0.264 ± 0.87
same,promoter activity interaction Z-score,[1]; [17],-0.624 ± 0.12
same,promoter activity interaction Z-score,[1]; [18],-0.489 ± 0.08
same,promoter activity interaction Z-score,[1]; [19],-0.411 ± 0.019
same,promoter activity interaction Z-score,[1]; [20],-0.669 ± 0.41
same,promoter activity interaction Z-score,[1]; [21],-0.643 ± 0.08
same,promoter activity interaction Z-score,[1]; [22],-0.295 ± 0.29
same,promoter activity interaction Z-score,[2]; [7],-0.197 ± 0.0038
same,promoter activity interaction Z-score,[2]; [8],0.0474 ± 0.038
same,promoter activity interaction Z-score,[2]; [9],-0.0298 ± 0.091
same,promoter activity interaction Z-score,[2]; [10],0.319 ± 0.18
same,promoter activity interaction Z-score,[2]; [11],-0.14 ± 0.34
same,promoter activity interaction Z-score,[2]; [12],0.094 ± 0.098
same,promoter activity interaction Z-score,[2]; [13],-0.000736 ± 0.15
same,promoter activity interaction Z-score,[2]; [14],-0.0287 ± 0.15
same,promoter activity interaction Z-score,[2]; [15],0.142 ± 0.26
same,promoter activity interaction Z-score,[2]; [16],0.527 ± 0.063
same,promoter activity interaction Z-score,[2]; [17],0.174 ± 0.16
same,promoter activity interaction Z-score,[2]; [18],0.257 ± 0.41
same,promoter activity interaction Z-score,[2]; [19],0.181 ± 0.03
same,promoter activity interaction Z-score,[2]; [20],0.196 ± 0.089
same,promoter activity interaction Z-score,[2]; [21],0.202 ± 0.074
same,promoter activity interaction Z-score,[2]; [22],0.625 ± 0.45
same,promoter activity interaction Z-score,[3]; [7],-0.491 ± 0.12
same,promoter activity interaction Z-score,[3]; [8],-0.598 ± 0.2
same,promoter activity interaction Z-score,[3]; [9],-0.803 ± 0.57
same,promoter activity interaction Z-score,[3]; [10],0.195 ± 0.35
same,promoter activity interaction Z-score,[3]; [11],-0.432 ± 0.41
same,promoter activity interaction Z-score,[3]; [12],-1.1 ± 0.061
same,promoter activity interaction Z-score,[3]; [13],-0.418 ± 0.62
same,promoter activity interaction Z-score,[3]; [14],-0.713 ± 0.022
same,promoter activity interaction Z-score,[3]; [15],-0.907 ± 0.16
same,promoter activity interaction Z-score,[3]; [16],-0.501 ± 0.28
same,promoter activity interaction Z-score,[3]; [17],-0.424 ± 0.42
same,promoter activity interaction Z-score,[3]; [18],-0.715 ± 0.045
same,promoter activity interaction Z-score,[3]; [19],-0.6982 ± 0.0041
same,promoter activity interaction Z-score,[3]; [20],-0.969 ± 0.097
same,promoter activity interaction Z-score,[3]; [21],-0.395 ± 0.47
same,promoter activity interaction Z-score,[3]; [22],-0.339 ± 0.32
same,promoter activity interaction Z-score,[4]; [7],-0.462 ± 0.23
same,promoter activity interaction Z-score,[4]; [8],-1.03 ± 1.1
same,promoter activity interaction Z-score,[4]; [9],-1.05 ± 0.49
same,promoter activity interaction Z-score,[4]; [10],-0.195 ± 0.39
same,promoter activity interaction Z-score,[4]; [11],-0.445 ± 0.22
same,promoter activity interaction Z-score,[4]; [12],-1.14 ± 0.019
same,promoter activity interaction Z-score,[4]; [13],-0.289 ± 0.96
same,promoter activity interaction Z-score,[4]; [14],-0.498 ± 0.64
same,promoter activity interaction Z-score,[4]; [15],-0.398 ± 0.53
same,promoter activity interaction Z-score,[4]; [16],0.148 ± 0.41
same,promoter activity interaction Z-score,[4]; [17],-0.438 ± 1
same,promoter activity interaction Z-score,[4]; [18],-0.274 ± 0.099
same,promoter activity interaction Z-score,[4]; [19],-0.102 ± 0.59
same,promoter activity interaction Z-score,[4]; [20],-0.151 ± 0.4
same,promoter activity interaction Z-score,[4]; [21],-0.428 ± 0.35
same,promoter activity interaction Z-score,[4]; [22],0.0605 ± 0.79
same,promoter activity interaction Z-score,[5]; [7],-0.254 ± 0.24
same,promoter activity interaction Z-score,[5]; [8],-0.0384 ± 0.16
same,promoter activity interaction Z-score,[5]; [9],-0.165 ± 0.23
same,promoter activity interaction Z-score,[5]; [10],-0.0975 ± 0.27
same,promoter activity interaction Z-score,[5]; [11],-0.534 ± 0.01
same,promoter activity interaction Z-score,[5]; [12],-0.3 ± 0.046
same,promoter activity interaction Z-score,[5]; [13],-0.108 ± 0.14
same,promoter activity interaction Z-score,[5]; [14],-0.463 ± 0.35
same,promoter activity interaction Z-score,[5]; [15],-0.459 ± 0.01
same,promoter activity interaction Z-score,[5]; [16],-0.148 ± 0.037
same,promoter activity interaction Z-score,[5]; [17],-0.0584 ± 0.12
same,promoter activity interaction Z-score,[5]; [18],-0.399 ± 0.15
same,promoter activity interaction Z-score,[5]; [19],-0.398 ± 0.075
same,promoter activity interaction Z-score,[5]; [20],-0.389 ± 0.044
same,promoter activity interaction Z-score,[5]; [21],-0.368 ± 0.021
same,promoter activity interaction Z-score,[5]; [22],-0.448 ± 0.076
same,promoter activity interaction Z-score,[6]; [7],0.0813 ± 0.76
same,promoter activity interaction Z-score,[6]; [8],0.0835 ± 0.37
same,promoter activity interaction Z-score,[6]; [9],-0.682 ± 0.73
same,promoter activity interaction Z-score,[6]; [10],0.781 ± 0.5
same,promoter activity interaction Z-score,[6]; [11],0.191 ± 0.092
same,promoter activity interaction Z-score,[6]; [12],-1.71 ± 0.36
same,promoter activity interaction Z-score,[6]; [13],0.34 ± 0.48
same,promoter activity interaction Z-score,[6]; [14],-0.587 ± 0.0086
same,promoter activity interaction Z-score,[6]; [15],0.0036 ± 0.71
same,promoter activity interaction Z-score,[6]; [16],-0.0511 ± 0.6
same,promoter activity interaction Z-score,[6]; [17],0.112 ± 0.27
same,promoter activity interaction Z-score,[6]; [18],0.394 ± 0.17
same,promoter activity interaction Z-score,[6]; [19],0.135 ± 0.34
same,promoter activity interaction Z-score,[6]; [20],-0.734 ± 0.57
same,promoter activity interaction Z-score,[6]; [21],0.644 ± 0.24
same,promoter activity interaction Z-score,[6]; [22],0.344 ± 0.27
